Compound activity (PubChem)
Compounds with a hit are over-represented: about 2% of the library has one in this group of screens.
NALP1 yeast inh – NALP1 inhibition; S. cerevisiae NALP1/ASC/caspase-1 growth, X-gal OD620, 72 h; inhibition, % at 10 µM; 0.61% of 280,000 active; AID 2071; in the data active = inhibition mostly above about 24%, no sharp cut-off; inactive = mostly below about 32%
CTSL1 counter – cathepsin L1 inhibition, PFM18AAP counter-screen | recombinant F. hepatica cathepsin L1, Z-Leu-Arg-MCA fluorescence | inhibition, % at 5.96 µM | 0.49% of 300,000 active | AID 1906;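 active = inhibition above the mean of all tested compounds plus 3 SD, set per screening campaign, cut at about 17% in these data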;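 note: 0% = plate median of test compound wells and 100% = 1 µM Z-Phe-Ala-diazomethylketone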
A3A deaminase – inhibitors of human APOBEC3A DNA deaminase; P31941; recombinant A3A, FAM/TAMRA ssDNA deamination fluorescence; inhibition, % at 20 µM; 0.41% of 330,000 active; AID 493011;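 active = at least 40% inhibition at 20 µM here, with at most 30% in a related deaminase screen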;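 note: plate controls were A3A with DMSO for no effect and wells lacking A3A enzyme for full effect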
HGIII-sPLA2 inh – Inhibits HGIII-sPLA2 liposome hydrolysis, primary screen; Q9NZ20; QFRET BODIPY PC-A2 liposome hydrolysis, fluorescence; inhibition, % at 12.2 µM; 0.56% of 370,000 active;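 active = inhibition above mean plus 3 SD of compounds lying within the high and low control bounds, cut at about 19% in these data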;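 note: 0% = median of test compound wells and 100% = no enzyme DMSO wells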
Target sequence (Q9NZ20 whole entry, looked up): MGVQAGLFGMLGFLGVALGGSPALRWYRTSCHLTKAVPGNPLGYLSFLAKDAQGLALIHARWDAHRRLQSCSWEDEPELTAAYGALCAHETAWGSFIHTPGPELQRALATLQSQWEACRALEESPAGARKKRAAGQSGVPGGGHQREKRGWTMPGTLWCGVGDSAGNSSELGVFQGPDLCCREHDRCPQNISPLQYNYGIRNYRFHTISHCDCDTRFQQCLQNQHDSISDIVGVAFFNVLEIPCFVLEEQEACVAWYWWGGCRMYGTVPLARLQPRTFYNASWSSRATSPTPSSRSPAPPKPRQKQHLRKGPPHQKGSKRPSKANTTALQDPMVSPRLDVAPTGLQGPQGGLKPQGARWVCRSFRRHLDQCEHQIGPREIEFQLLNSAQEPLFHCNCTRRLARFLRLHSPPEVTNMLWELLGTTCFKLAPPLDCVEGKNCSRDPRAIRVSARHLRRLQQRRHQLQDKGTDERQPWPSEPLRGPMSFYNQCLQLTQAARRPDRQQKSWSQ
A3G deaminase – inhibitors of human APOBEC3G DNA deaminase; 0.28% of 330,000 active; AID 493012; recombinant A3G, ssDNA deamination FAM/TAMRA fluorescence; inhibition, % at 20 µM;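 active = inhibition of at least 40% at 20 µM, with no more than 30% in the related APOBEC3A deaminase screen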;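 note: plate controls were DMSO wells with A3G for no effect and wells lacking A3G enzyme for full effect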
Active calls of the source: *.

How did CCCn1c(NC(=O)c2ccccc2)nc(Cc2ccccc2)c1-c1ccc(OC)cc1 do in these assays?
HGIII-sPLA2 inh: 10

What do the screens show for `CCN1CCN(c2cc(C)c3cc(NC(=O)c4ccccc4F)ccc3n2)CC1`?
NALP1 yeast inh: 37*

How did NC(=O)C1CCN(C2=C(Cl)C(=O)c3ccccc3C2=O)CC1 do in these assays?
NALP1 yeast inh: 3; CTSL1 counter: 24*; A3A deaminase: 1; HGIII-sPLA2 inh: 3; A3G deaminase: 10

How did CCOC(=O)Cc1nc(N2CCN(Cc3cccc4c3OCO4)CC2)c2c(C)c(C(=O)OCC)sc2n1 do in these assays?
HGIII-sPLA2 inh: -10

Results for CC(C)C(C(=O)Nc1ccc(S(=O)(=O)N2CCOCC2)cc1)N1C(=O)c2ccccc2C1=O (stereo not given) ?
NALP1 yeast inh: 43*; CTSL1 counter: 7; A3A deaminase: -1; HGIII-sPLA2 inh: 2; A3G deaminase: -6

What do the screens show for `COc1ccc(CNC(=O)c2sc3nc(C)c(Cl)c(C)c3c2N)cc1`?
HGIII-sPLA2 inh: 1

How did Cc1ccccc1Cn1cc(CN2[C@@H](CC(C)C)COc3cccc(F)c3S2(=O)=O)nn1 do in these assays?
HGIII-sPLA2 inh: -6

How did c1cc(C2OCCN2CC2COC3(CCCC3)O2)ccn1 (stereo not given) do in these assays?
NALP1 yeast inh: 8; CTSL1 counter: -3; A3A deaminase: -2; HGIII-sPLA2 inh: 2; A3G deaminase: -5

What do the screens show for `COCCCNC(=O)c1ccc2c3c(onc13)-c1ccccc1C2=O`?
NALP1 yeast inh: 6; CTSL1 counter: 22*; A3A deaminase: 3; A3G deaminase: -3

What do the screens show for `C[C@H](O)[C@@H]1CN2CCc3ccc(N4CCOCC4)cc3[C@@H]2C[C@@H]1N(C)C(=O)c1ccccc1F`?
HGIII-sPLA2 inh: -2

How did COc1cc(C=c2c3ccccc3n3c2cc(-c2ccccc2)[n+]3C)cc(OC)c1OC do in these assays?
HGIII-sPLA2 inh: 14

Results for COc1ccccc1CNC(=O)c1cccc2c1C(=O)N(Cc1cccnc1)C2 ?
NALP1 yeast inh: -2; CTSL1 counter: -1; A3A deaminase: 3; HGIII-sPLA2 inh: -1; A3G deaminase: -3

How did COc1ccccc1NS(=O)(=O)c1cc(NC(=O)c2sccc2C)ccc1N1CCOCC1 do in these assays?
CTSL1 counter: -2; A3A deaminase: -3; HGIII-sPLA2 inh: 3; A3G deaminase: -4

Results for COCCCn1c(-c2ccccc2Cl)n[nH]c1=S ?
NALP1 yeast inh: -3; CTSL1 counter: -2; A3A deaminase: -1; HGIII-sPLA2 inh: 17; A3G deaminase: 23

Results for Cc1ccccc1N1CCN(S(=O)(=O)c2ccc3c(c2)oc(=O)n3C)CC1 ?
HGIII-sPLA2 inh: -5

What do the screens show for `COc1ccc(C(N)c2nccc3cc(OC)c(OC)cc23)cc1OC` (stereo not given)?
NALP1 yeast inh: 9; CTSL1 counter: 26*; A3A deaminase: -2; A3G deaminase: -6

What do the screens show for `Cn1ncc(Cl)c1C(=O)N1CCOCC1`?
NALP1 yeast inh: 4; CTSL1 counter: -3; A3A deaminase: -3; HGIII-sPLA2 inh: 1; A3G deaminase: -2

How did O=C1CC(N2CCC(c3nc4ccccc4[nH]3)CC2)C(=O)N1c1ccccc1F (stereo not given) do in these assays?
NALP1 yeast inh: 32*; CTSL1 counter: 4; A3A deaminase: -1; HGIII-sPLA2 inh: 0; A3G deaminase: -9

How did CCn1c(/C=C/c2c[nH]c3ccccc23)nc2ccccc2c1=O do in these assays?
NALP1 yeast inh: 4; CTSL1 counter: 0; A3A deaminase: -3; HGIII-sPLA2 inh: -14; A3G deaminase: -12

What do the screens show for `COC(=O)c1cccc2c1NC(=O)C2=O`?
NALP1 yeast inh: -6; CTSL1 counter: 17*; A3A deaminase: 4; HGIII-sPLA2 inh: -2; A3G deaminase: -1

What do the screens show for `CCOc1ccc(-c2cc(C(=O)NCCCN3CCN(CC)CC3)c3ccccc3n2)cc1`?
NALP1 yeast inh: 31*; CTSL1 counter: -2; A3A deaminase: 3; HGIII-sPLA2 inh: 1; A3G deaminase: -2

How did COc1ccc(C)cc1N1CC(C(=O)Nc2cccc(C(=O)NC3CC3)c2)CC1=O (stereo not given) do in these assays?
HGIII-sPLA2 inh: 14

Results for COc1cccc(/C=N\N2CCN(c3ccc(C)cc3)CC2)c1O ?
HGIII-sPLA2 inh: 2

Results for Nc1ccc(N2CCCCC2)c2nonc12 ?
NALP1 yeast inh: -1; CTSL1 counter: 79*; A3A deaminase: 0; HGIII-sPLA2 inh: 4; A3G deaminase: 3

Results for Cc1cccc[n+]1CCCCCCCCCC[n+]1ccccc1C ?
NALP1 yeast inh: 5; CTSL1 counter: 3; A3A deaminase: -3; HGIII-sPLA2 inh: 0; A3G deaminase: -12

How did CC1=C(C(=O)OCc2ccccc2)N2C(=O)[C@@H](NC(=O)COc3ccccc3)[C@H]2SC1 do in these assays?
NALP1 yeast inh: 18; CTSL1 counter: 2; A3A deaminase: -7; HGIII-sPLA2 inh: -11; A3G deaminase: -10

Results for COc1cccc(C(=O)Oc2ccc(N3C(=O)CCC3=O)c(C)c2)c1 ?
NALP1 yeast inh: 35*; CTSL1 counter: 3; A3A deaminase: 3; HGIII-sPLA2 inh: -2; A3G deaminase: 3

What do the screens show for `O=C(NNC(=O)c1ccc2ccccc2c1)Nc1ccc(F)cc1`?
NALP1 yeast inh: 9; CTSL1 counter: 2; A3A deaminase: 0; HGIII-sPLA2 inh: -1; A3G deaminase: -3

What do the screens show for `C=C(C)C1CC=C(CN2CC(C)OC(C)C2)CC1` (stereo not given)?
NALP1 yeast inh: 41*; CTSL1 counter: -1; A3A deaminase: -20; HGIII-sPLA2 inh: 8; A3G deaminase: -7

How did COc1ccc(OCCN(C)Cc2ccccc2)cc1 do in these assays?
NALP1 yeast inh: 30; CTSL1 counter: 3; A3A deaminase: -3; HGIII-sPLA2 inh: 3; A3G deaminase: -4

Results for Cc1ccc(-n2c(=O)c3c4c(sc3n3c(=S)[nH]nc23)CCC4)cc1 ?
NALP1 yeast inh: 2; CTSL1 counter: 2; A3A deaminase: -8; HGIII-sPLA2 inh: 15; A3G deaminase: 35

How did COc1ccc(CN2C[C@]3(C=C(C)Cn4c(=O)n(-c5ccccc5)c(=O)n43)N=C2NC(=O)c2ccccc2)c(OC)c1 do in these assays?
HGIII-sPLA2 inh: 18

What do the screens show for `CCOc1cc(-c2nc(-c3ccc(C)nc3OC)no2)cc(OCC)c1OCC`?
NALP1 yeast inh: 27*; HGIII-sPLA2 inh: 5

How did CCCn1c(=O)c2ccccc2n2c(SCC(=O)c3ccc(F)cc3)nnc12 do in these assays?
NALP1 yeast inh: 42*

Results for CN(C)[C@H]1CCN(c2cccc3c2S(=O)(=O)N(C2CC2)CCCO3)C1 ?
HGIII-sPLA2 inh: -3

Results for CCOC(=O)[C@]12CCCCC/C=C\1N(CCc1ccc(Cl)cc1)C(=O)[C@H]2CC(=O)NCC12CC3CC(CC(C3)C1)C2 ?
HGIII-sPLA2 inh: 10

What do the screens show for `Nc1c(N2CCCC2)cc(Cl)c2nonc12`?
NALP1 yeast inh: -1; CTSL1 counter: 95*; A3A deaminase: 3; A3G deaminase: 0
